From PubChem BioAssay
In the library only some 2.9% were active in any assay of this set; here they are far more common.
ADAM17 inh: ADAM17 inhibition, QFRET primary screen | inhibition, % at 6.95 µM | 0.83% of 370,000 active | recombinant ADAM17, EDANS/DABCYL FRET peptide cleavage | P78536;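 active means inhibition above the mean of compounds lying between control limits plus 3 SD, set per campaign, cut at about 8.5% in these data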;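 further: 0% = DMSO-only wells as the low control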
proKLK7 act: proKLK7 (human) activation, primary screen | P49862 | purified proKLK7, EDANS-DABCYL substrate fluorescence; 100% is mature enzyme control, 0% vehicle | activation, % at 7 µM | 0.9% of 370,000 active;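 active means activation above the mean of all tested compounds plus 3 SD, computed per campaign excluding outliers beyond control limits, cut at about 13% in these data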
PLCg1 inh: PLC-gamma1 (human) inhibition, primary screen; AID 720700; 0.84% of 370,000 active; P19174; inhibition, % at 12.2 µM; purified PLC-gamma1, fluorogenic substrate, fluorescence; in the data active means inhibition above about 9.5%
ADAM10 inh: ADAM10 inhibition, QFRET primary screen. 0.62% of 370,000 active. recombinant ADAM10, EDANS/DABCYL FRET peptide cleavage, 3 h. inhibition, % at 7 µM. AID 720582;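 active means inhibition above a per-campaign cutoff equal to the mean of compounds falling between control-based bounds plus 3 SD, cut at about 20% in these data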;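 further: 0% = DMSO wells while the 100% control is not disclosed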
PLCb3 inh: PLC-beta3 (human) inhibition, primary screen; Q01970; Purified PLC-beta3, fluorogenic substrate, fluorescence; inhibition, % at 12.2 µM; 0.18% of 370,000 active; AID 720704;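 further: 0% = median of compound wells on plate and 100% = full blocker control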
ADAM10 ctr: counter-screen for ADAM17 exosite inhibitors: inhibitors of human ADAM10. recombinant ADAM10, EDANS/DABCYL FRET peptide cleavage, 3 h. 47% of 2,900 active. inhibition, % at 6.95 µM. shares compounds with ADAM17 inh;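 active means mean inhibition over the triplicate runs exceeds the activity threshold set in the earlier primary screen, cut at about 20% in these data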;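 further: 0% = DMSO wells and 100% = marimastat wells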
ADAM17 confirm: human ADAM17 inhibition, confirmation; shares compounds with ADAM17 inh; recombinant ADAM17, EDANS/DABCYL QFRET peptide cleavage; inhibition, % at 6.95 µM; 65% of 2,900 active; AID 743257;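 active means mean inhibition across replicates above the hit cutoff set in the primary screen, cut at about 8.5% in these data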;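 further: 0% = DMSO wells and 100% = marimastat wells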
PLCgamma1 ctr: counter-screen for PLC-beta3 inhibitors: inhibitors of human PLC-gamma1; shares compounds with PLCg1 inh; purified PLC-gamma1, fluorogenic substrate, fluorescence; inhibition, % at 12.3 µM; 3.1% of 3,300 active; AID 743258; in the data active means inhibition above about 9.5%
PLCb3 confirm: human PLC-beta3 inhibition, confirmation; inhibition, % at 12.3 µM; shares compounds with PLCg1 inh; 1% of 3,300 active; purified PLC-beta3, fluorogenic substrate fluorescence
Numbers without * were called inactive. Unless noted, no stated cut-off is given here; in the data, active means inhibition above about 11%; inactive means the rest.

What do the screens show for `CCN(CC)C(=O)C1=C(C)N(Cc2ccc(C(C)(C)C)cc2)C(=O)C(CC(=O)NCCCCc2ccccc2)C1` (stereo not given)?
ADAM17 inh: 9.8*; proKLK7 act: 0; PLCg1 inh: 2; ADAM10 inh: 16; PLCb3 inh: 0; ADAM10 ctr: 20; ADAM17 confirm: 8

How did c1ccc(-n2c(SCc3cccc4ccccc34)nnc2-c2ccccn2)cc1 do in these assays?
ADAM17 inh: 9.2*; proKLK7 act: 0; PLCg1 inh: 3; ADAM10 inh: 3; PLCb3 inh: -2; ADAM10 ctr: 14; ADAM17 confirm: 12*

How did O=c1c(-c2ccco2)nc2ccccc2n1C(c1ccccc1)c1nc2ccccc2[nH]1 (stereo not given) do in these assays?
ADAM17 inh: -43; proKLK7 act: 1; PLCg1 inh: -57; ADAM10 inh: -143; PLCb3 inh: -95

Results for C=C(C)C(=O)Nc1cccc(C2=NOC3(C2)C[C@H](C(N)=O)N(C(=O)/C=C/C)C3)c1 (stereo not given in full) ?
ADAM17 inh: 9.9*; proKLK7 act: 0; PLCg1 inh: 12*; ADAM10 inh: 6; PLCb3 inh: 6; ADAM10 ctr: 5; ADAM17 confirm: 3; PLCgamma1 ctr: -8; PLCb3 confirm: -3

What do the screens show for `O=C(c1ccccc1)N1CCC(Oc2cccnc2)CC1`?
ADAM17 inh: -3; proKLK7 act: 0; PLCg1 inh: 1; ADAM10 inh: -2; PLCb3 inh: 0

What do the screens show for `COc1ccc(NC(=O)C2Cc3c(-c4ccccc4Oc4ccccc4)ccnc3O2)cc1` (stereo not given)?
ADAM17 inh: 9.6*; proKLK7 act: 0; PLCg1 inh: 2; ADAM10 inh: 18; PLCb3 inh: -2; ADAM10 ctr: 18; ADAM17 confirm: 7

How did COCCCNC(=O)C[C@@H]1C(=O)N(CCc2ccc(Cl)cc2)C2=CCCCC[C@]21C(=O)OC do in these assays?
ADAM17 inh: -6; proKLK7 act: 0; PLCg1 inh: 4; ADAM10 inh: -9; PLCb3 inh: -1

How did CCc1ccc(OC)c(S(=O)(=O)Nc2ccc(Cc3ccncc3)cc2)c1 do in these assays?
ADAM17 inh: 9.2*; proKLK7 act: 0; PLCg1 inh: 14*; ADAM10 inh: 12; PLCb3 inh: -4; ADAM10 ctr: 12; ADAM17 confirm: 9; PLCgamma1 ctr: -1; PLCb3 confirm: 0

What do the screens show for `Cc1cccc(NC(=S)N2CCN(c3ccccn3)CC2)c1`?
ADAM17 inh: 2; proKLK7 act: 1; PLCg1 inh: 4; ADAM10 inh: -2; PLCb3 inh: 4

What do the screens show for `COc1ccc(CNC(=O)c2cccc(S(=O)(=O)N3CCCCC3)c2)cc1OC`?
ADAM17 inh: 1; proKLK7 act: 0; PLCg1 inh: 1; ADAM10 inh: -4; PLCb3 inh: -4

What do the screens show for `CCN1CCN(Cc2ccc(NC(=O)c3cccc(-c4ccc5nc(NC(=O)C6CC6)sc5n4)c3)cc2C(F)(F)F)CC1`?
ADAM17 inh: -1; proKLK7 act: -8; PLCg1 inh: -12; ADAM10 inh: -22; PLCb3 inh: -10

What do the screens show for `COc1ccc(N=Cc2c(C)[nH][nH]c2=O)cc1`?
ADAM17 inh: 8.8*; proKLK7 act: 0; PLCg1 inh: 9.9*; ADAM10 inh: 7; PLCb3 inh: 8; ADAM10 ctr: 13; ADAM17 confirm: 7; PLCgamma1 ctr: 1; PLCb3 confirm: 1

Results for Cc1[nH]c2ccccc2c1CCN(Cc1cccs1)C(=O)Nc1cccc2c1OCO2 ?
ADAM17 inh: 3; proKLK7 act: 0; PLCg1 inh: 2; ADAM10 inh: 10; PLCb3 inh: 0

What do the screens show for `O=C(Nc1ccccc1)c1cc(C2CCCCN2C(=O)c2ccccc2)on1` (stereo not given)?
ADAM17 inh: -6; proKLK7 act: -1; PLCg1 inh: 0; ADAM10 inh: -7; PLCb3 inh: 1

Results for COc1cc(C)c(C)cc1S(=O)(=O)N1CCN(Cc2ccc3c(c2)OCO3)CC1 ?
ADAM17 inh: 8.8*; proKLK7 act: 0; PLCg1 inh: 10*; ADAM10 inh: 8; PLCb3 inh: 11*; ADAM10 ctr: 23*; ADAM17 confirm: 9.3*; PLCgamma1 ctr: -4; PLCb3 confirm: -1

Results for Cc1ncc([N+](=O)[O-])n1CC(=O)N/N=C/c1ccccc1F ?
ADAM17 inh: 9.9*; proKLK7 act: 0; PLCg1 inh: 6; ADAM10 inh: 12; PLCb3 inh: 11*; ADAM10 ctr: 5; ADAM17 confirm: 3; PLCgamma1 ctr: 3; PLCb3 confirm: 4

What do the screens show for `CCOC(=O)C1(C)CCCCCN1C(=O)c1ccc(OC)c(C(F)(F)F)c1` (stereo not given)?
ADAM17 inh: 8.7*; proKLK7 act: 0; PLCg1 inh: 7; ADAM10 inh: 6; PLCb3 inh: 2; ADAM10 ctr: -3; ADAM17 confirm: -2

What do the screens show for `COc1cccc(-c2ccc(CN3C(C(C)C)C(=O)N(Cc4cn(CCC5OCCO5)nn4)CCS3(=O)=O)cc2)c1OC` (stereo not given)?
ADAM17 inh: 13*; proKLK7 act: 0; PLCg1 inh: 12*; ADAM10 inh: 8; PLCb3 inh: 9; ADAM10 ctr: 14; ADAM17 confirm: 7; PLCgamma1 ctr: -3; PLCb3 confirm: 2

How did O=C(Nc1ccccc1)C1C2CCC3C(CCC21)C3(Cl)Cl (stereo not given) do in these assays?
ADAM17 inh: 8.8*; proKLK7 act: 1; PLCg1 inh: 11*; ADAM10 inh: 13; PLCb3 inh: 8; ADAM10 ctr: 13; ADAM17 confirm: 9.6*; PLCgamma1 ctr: 0; PLCb3 confirm: -1

Results for COc1ccc(NS(=O)(=O)c2cccc(C(=O)NNC(=O)CNC(=O)c3ccccc3)c2)cc1 ?
ADAM17 inh: 3; proKLK7 act: 0; PLCg1 inh: 7; ADAM10 inh: 9; PLCb3 inh: 1

How did OC1(c2ccccc2)CNCCc2ccccc21 (stereo not given) do in these assays?
ADAM17 inh: 0; proKLK7 act: 0; PLCg1 inh: 2; ADAM10 inh: 7; PLCb3 inh: -4

What do the screens show for `Cc1cccc(NC(=S)N=Nc2c(O)[nH]c3ccccc23)c1`?
ADAM17 inh: 9.9*; proKLK7 act: -1; PLCg1 inh: 11*; ADAM10 inh: 15; PLCb3 inh: 2; ADAM10 ctr: 27*; ADAM17 confirm: 13*
